From PubChem BioAssay AID1159580 (chemical genetic matrix, 2015)
Where “and” joins values, the source holds several entries; their conditions need not be identical. Identical values can stand only once. About 2,000 (36%) of roughly 5,500 compounds were called active. Inconclusive results (about 18%) are left out. Cut-off read from the data, not from the text of the source: active = normalized growth mostly below about 0.91 (no sharp cut-off); inconclusive = no clear call, values can overlap the other calls; inactive = mostly above about 0.92. This is one part of the list.

Assay: chemical genetic growth profiling, strain panel (AID 1159580);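 note: tested at 20 µM; growth read once vehicle control cultures reached saturation at 30 °C; 1 = growth at the plate median or of vehicle wells; lower values mean less growth of the strain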
Conditions: S. cerevisiae deletion strains, growth OD

Measured: normalized growth

C[C@H]1O[C@@H](O[C@H]2[C@@H](O)C[C@H](O[C@H]3[C@@H](O)C[C@H](O[C@H]4CC[C@]5(C)C6C[C@@H](O)[C@]7(C)[C@@H](C8=CC(=O)OC8)CC[C@]7(O)C6CC[C@@H]5C4)O[C@@H]3C)O[C@@H]2C)C[C@H](O)[C@@H]1O (stereo partly drawn)
inactive: locus YAL013W, strain DEP1, stronger effect = lower value 0.992 | locus YAL021C, strain ccr4, stronger effect = lower value 0.982 | locus YAL026C, strain drs2, stronger effect = lower value 1.01 | locus YAL030W, strain snc1, stronger effect = lower value 0.991 | locus YBL061C, strain skt5, stronger effect = lower value 0.99 | locus YBR009C, strain hhf1, stronger effect = lower value 1.08 | locus YBR021W, strain FUR4, stronger effect = lower value 1.01 | locus YBR023C, strain chs3, stronger effect = lower value 0.994 | locus YBR171W, strain sec66, stronger effect = lower value 0.984 | locus YBR229C, strain ROT2, stronger effect = lower value 1 | locus YBR231C, strain swc5, stronger effect = lower value 0.989 | locus YBR279W, strain paf1, stronger effect = lower value 0.996 | locus YCL011C, strain gbp2, stronger effect = lower value 0.967 | locus YCL016C, strain dcc1, stronger effect = lower value 0.992 | locus YCL029C, strain bik1, stronger effect = lower value 0.977 | locus YCL061C, strain MRC1, stronger effect = lower value 1.01 | locus YCL069W, strain vba3, stronger effect = lower value 0.991 | locus YCR088W, strain abp1, stronger effect = lower value 0.997 | locus YDL005C, strain med2, stronger effect = lower value 0.98 | locus YDL035C, strain GPR1, stronger effect = lower value 0.987 | locus YDL040C, strain nat1, stronger effect = lower value 0.999 | locus YDL074C, strain BRE1, stronger effect = lower value 0.982 | locus YDL101C, strain DUN1, stronger effect = lower value 1.01 | locus YDL134C, strain PPH21, stronger effect = lower value 1.03 | locus YDL185W, strain tfp1, stronger effect = lower value 0.955 | locus YDL192W, strain arf1, stronger effect = lower value 0.983 | locus YDR001C, strain nth1, stronger effect = lower value 0.982 | locus YDR069C, strain doa4, stronger effect = lower value 0.996 | locus YDR101C, strain arx1, stronger effect = lower value 0.982 | locus YDR137W, strain rgp1, stronger effect = lower value 0.978 | locus YDR150W, strain NUM1, stronger effect = lower value 0.991 | locus YDR159W, strain sac3, stronger effect = lower value 1.02 | locus YDR162C, strain NBP2, stronger effect = lower value 1.03 | locus YDR195W, strain ref2 0.987 | locus YDR297W, strain sur2, stronger effect = lower value 0.987 | locus YDR318W, strain mcm21, stronger effect = lower value 1 | locus YDR334W, strain swr1, stronger effect = lower value 0.957 | locus YDR335W, strain msn5, stronger effect = lower value 0.98 | locus YDR388W, stronger effect = lower value 0.984 | locus YDR392W, strain spt3, stronger effect = lower value 0.975 | locus YDR502C, strain sam2, stronger effect = lower value 1.01 | locus YEL003W, strain gim4, stronger effect = lower value 0.997 | locus YEL037C, strain rad23, stronger effect = lower value 1 | locus YEL061C, strain CIN8 (second series), stronger effect = lower value 0.992 | locus YEL061C, strain CIN8, stronger effect = lower value 1 | locus YER015W, strain faa2, stronger effect = lower value 1.01 | locus YER016W, strain bim1, stronger effect = lower value 0.987 | locus YER110C, stronger effect = lower value 0.961 | locus YER111C, strain swi4, stronger effect = lower value 1.01 | locus YER155C, strain BEM2 (second series), stronger effect = lower value 1.04 | locus YER155C, strain BEM2, stronger effect = lower value 0.986 | locus YER167W, strain BCK2, stronger effect = lower value 0.992 | locus YFR010W, strain ubp6, stronger effect = lower value 1 | locus YGL078C, strain dbp3, stronger effect = lower value 1 | locus YGL086W, strain mad1, stronger effect = lower value 0.969 | locus YGL167C, strain pmr1, stronger effect = lower value 0.998 | locus YGL173C, strain kem1, stronger effect = lower value 0.981 | locus YGL227W, strain vid30, stronger effect = lower value 0.99 | locus YGL240W, strain doc1, stronger effect = lower value 0.973 | locus YGL248W, strain PDE1, stronger effect = lower value 1.02 | locus YGL253W, strain hxk2, stronger effect = lower value 0.957 | locus YGR135W, strain pre9, stronger effect = lower value 1.01 | locus YGR252W, strain gcn5, stronger effect = lower value 1.09 | locus YHR013C, strain ard1, stronger effect = lower value 0.977 | locus YHR027C, strain rpn1, stronger effect = lower value 0.976 | locus YHR030C, strain SLT2, stronger effect = lower value 0.983 and 1.05 | locus YHR079C, strain IRE1 (second series), stronger effect = lower value 0.982 | locus YHR079C, strain IRE1, stronger effect = lower value 1.06 | locus YHR094C, strain hxt1, stronger effect = lower value 0.973 | locus YHR129C, strain ARP1, stronger effect = lower value 0.993 | locus YHR142W, strain chs7, stronger effect = lower value 0.964 | locus YHR200W, strain rpn10, stronger effect = lower value 0.97 | locus YIL066C, strain RNR3, stronger effect = lower value 1 | locus YIL073C, strain SPO22, stronger effect = lower value 0.937 | locus YIL125W, strain kgd1, stronger effect = lower value 0.941 | locus YIR030C, strain dcg1, stronger effect = lower value 0.99 | locus YJL092W, strain hpr5, stronger effect = lower value 0.996 | locus YJL095W, strain BCK1 (second series), stronger effect = lower value 0.976 | locus YJL095W, strain BCK1, stronger effect = lower value 1.02 and 1.06 | locus YJL115W, strain asf1, stronger effect = lower value 0.984 | locus YJL129C, strain trk1, stronger effect = lower value 0.979 | locus YJL134W, strain LCB3, stronger effect = lower value 0.985 | locus YJL154C, strain vps35, stronger effect = lower value 0.977 | locus YJL164C, strain tpk1, stronger effect = lower value 1.02 | locus YJL166W, strain qcr8, stronger effect = lower value 0.939 | locus YJL168C, strain set2, stronger effect = lower value 0.998 | locus YJL187C, strain SWE1 (second series), stronger effect = lower value 1.02 | locus YJL187C, strain SWE1, stronger effect = lower value 0.993
